Test results from the supplement of paper PMC3545927.
The list shows a part of the results. How many sequences the whole screen found active is unknown.

Target: furin, P09958
Test: furin cleavage Z-score vs untreated control; higher = more cleavage, active = 3.5 or more, inactive = 1 or less, 8 variable residues between constant flanks
Summary of the method: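 Furin cleavage was scored on 8-mer peptides joined to a cDNA oligonucleotide and bound to magnetic beads at the N-terminus. Digestion with purified furin (1:10 enzyme:substrate, 0.01 ml, 50 mM HEPES pH 7.5, CaCl2, NaCl) lasted 7.5, 15 or 30 min. Freed DNA was tagged with adapters by PCR, sequenced and counted; the cleavage Z-score is the lowess-adjusted log count versus furin-free reactions, scaled by median absolute deviation.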

furin, P09958, sequence (P09958 whole entry): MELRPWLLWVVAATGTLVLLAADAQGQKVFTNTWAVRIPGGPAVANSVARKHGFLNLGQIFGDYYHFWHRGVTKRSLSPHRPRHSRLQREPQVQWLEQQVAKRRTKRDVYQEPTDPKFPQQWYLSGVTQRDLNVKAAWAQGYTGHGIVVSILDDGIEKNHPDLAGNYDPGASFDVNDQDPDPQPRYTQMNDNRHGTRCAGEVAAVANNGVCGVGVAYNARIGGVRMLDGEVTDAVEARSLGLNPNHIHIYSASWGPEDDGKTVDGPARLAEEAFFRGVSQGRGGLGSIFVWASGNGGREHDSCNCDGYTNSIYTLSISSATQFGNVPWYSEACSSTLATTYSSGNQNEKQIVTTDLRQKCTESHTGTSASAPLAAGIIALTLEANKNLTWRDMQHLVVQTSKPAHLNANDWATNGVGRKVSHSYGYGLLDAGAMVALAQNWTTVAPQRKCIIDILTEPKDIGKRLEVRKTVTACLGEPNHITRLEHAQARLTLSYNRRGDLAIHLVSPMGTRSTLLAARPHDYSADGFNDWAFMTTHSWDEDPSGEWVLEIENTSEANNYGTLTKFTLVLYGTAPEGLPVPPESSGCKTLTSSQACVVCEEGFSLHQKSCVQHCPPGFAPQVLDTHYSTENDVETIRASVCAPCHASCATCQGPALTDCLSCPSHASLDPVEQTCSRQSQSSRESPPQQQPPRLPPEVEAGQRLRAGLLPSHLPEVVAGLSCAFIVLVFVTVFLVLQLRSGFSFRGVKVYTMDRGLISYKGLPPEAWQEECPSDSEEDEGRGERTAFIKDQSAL

Sequence | furin cleavage Z-score (7.5 min) | furin cleavage Z-score (15 min) | furin cleavage Z-score (30 min)
CAEVATSTWVAGNASASA [HC2183] | -1.15 (inactive) | -1.35 (inactive) | -0.393 (inactive)
CASTPCSQHLAGNASASA [HC2542] | -0.0132 (inactive) | 0.861 (inactive) | 2.13
CAITLTHPVTAGNASASA [HC978] | -0.565 (inactive) | -1.36 (inactive) | -0.511 (inactive)
CACVVTSTWVAGNASASA [HC2160] | -0.122 (inactive) | 1.54 | -0.488 (inactive)
CARERKAGCKAGNASASA [DV2] | 0.35 (inactive) | 1.62 | 2.14
CAMEEYSQHLAGNASASA [HC17] | -0.583 (inactive) | 0.186 (inactive) | 0.59 (inactive)
CASVLCECYDAGNASASA [HC918] | -0.934 (inactive) | -1.47 (inactive) | -0.91 (inactive)
CARKARSYIKAGNASASA [FS-2340] | -0.0545 (inactive) | 0.583 (inactive) | 3.72 (active)
CARKAVTHINAGNASASA [HC1427] | -0.202 (inactive) | -1.07 (inactive) | 0.0109 (inactive)
CARRKRKKEVAGNASASA [FS-2296] | 1.16 | -1.15 (inactive) | 1.21
CARRKRHSEHAGNASASA [FS-3166] | 10.5 (active) | 10.9 (active) | 8.79 (active)
CARRKRYISQAGNASASA [FS-1780] | 6.79 (active) | 7.45 (active) | 9.13 (active)
CARKARIISQAGNASASA [FS-3157] | 1.75 | -1.95 (inactive) | -0.675 (inactive)
CANTLTCYIKAGNASASA [HC1516] | -0.56 (inactive) | -0.15 (inactive) | -0.828 (inactive)
CARKARMLYQAGNASASA [FS-2685] | 1.39 | 5.49 (active) | 5 (active)
